# Shown are actives, neighbours in structure and some others; about 1.4% of the full set was active somewhere.
# PriA SSB inh = K. pneumoniae PriA-SSBct interaction inhibition; AlphaScreen SSBct-PriA binding, biotinylated peptide; AID 1272365; 0.6% of 430,000 active; inhibition, % at 33 µM; in the data active = inhibition mostly above about 37%, no sharp cut-off; inactive = mostly below about 20%;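 also: plate controls were negative control peptide for no effect and reference peptide for full effect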
# Vc quorum ag = induces V. cholerae light production without autoinducers | V. cholerae BH1578 lux reporter, luminescence, 6 h | activation, % at 18.7 µM | 0.16% of 350,000 active | AID 588436; in the data active = activation mostly above about 9.7%, no sharp cut-off; inconclusive = no clear call, values can overlap the other calls; inactive = mostly below about 3.7%
# FadD28 FP inh = blocks FadD28 binding to the bisubstrate probe; fluorescence polarization; inhibition, % at 12.5 µM; 0.22% of 360,000 active; AID 588549; in the data active = inhibition above about 8.5%, passing the limit was not always enough; inconclusive = no clear call, values can overlap the other calls
# PrPC surface inh = cell surface PrPC inhibition, primary TR-FRET screen | P04156 | TR-FRET read-out | inhibition, % at 13.8 µM | 0.43% of 370,000 active | AID 720596; in the data active = inhibition above about 24%; also: 0% = median of the test wells and 100% = reference compound wells
# PrP UTR inh = inhibition of PrP 5' UTR reporter expression; inhibition, % (no concentration beside the values); 0.35% of 340,000 active; AID 488862; cell-based PrP 5' UTR mRNA reporter, plate reader; in the data active = inhibition above about 52%; also: 0 = median of the neutral control wells
# * hit, by the source's call; i = inactive; ? = inconclusive; · = no result shown; ! = not active in a repeat.
SMILES,PriA SSB inh,Vc quorum ag,FadD28 FP inh,PrPC surface inh,PrP UTR inh
O=C(O)c1ccc(NS(=O)(=O)c2ccc3c(c2)C2C=CCC2C(c2ccccc2F)N3)cc1 (stereo unspecified),22,1,43*,-6,-11
CCOC(=O)c1c(NS(=O)(=O)c2ccccc2)n(CCCOC)c2nc3ccccc3nc12,47*,0,0,-11,-5
CCOC(=O)CC(C)(C)C(C)=NNc1ccc([N+](=O)[O-])cc1[N+](=O)[O-],44*,·,·,·,·
O=C(c1cccc2c1OCCO2)N1CC[C@H](Oc2cccnn2)C1,-15,·,·,·,·
CC1=CC(C)(C)N2C(=O)C(=Nc3ccc(O)cc3)c3cccc1c32,40*,0,-1,-14,-12
Cn1nc(C(=O)N2Cc3cnc(N4CCOCC4)nc3C2)ccc1=O,-4,·,·,·,·
Cn1cc(C(=O)C(=O)NC2CCCCC2)c2ccccc21,1,80*,1,4,-23
COc1ccc(Nc2nnc(C)c3ccccc23)cc1C(N)=O,-15,i,-1,22,-14
COc1ccc(Cl)cc1NC(=O)CSc1nccn1Cc1ccc2c(c1)OCO2,45*,·,·,·,·
COc1ccc(CC(=O)Nc2nnc(SCC(=O)NC3=NCCS3)s2)cc1,2,·,·,·,·
O=[N+]([O-])c1ccc(-c2cnc(SCc3ccccc3Cl)[nH]2)cc1,39*,1,-5,-4,-29
O=C(c1cccs1)c1coc2ccc(O)cc12,-7,i,-6,5,-101
CSc1ccccc1C(=O)NCC(O)c1csc2ccccc12 (stereo unspecified),-1,·,·,·,·
CCN=c1scc(-c2ccco2)n1/N=C/c1ccc(OC)c(O)c1,·,i,9.4*,-13,-226
CC(C)(C)S(=O)(=O)C(C#N)=NNc1ccc(S(N)(=O)=O)cc1,0,·,·,·,·
Cc1cc(NS(=O)(=O)c2ccc(Nc3nc(-c4ccc(C)c(C)c4)cs3)cc2)no1,20,i,1,-1,-17
O=C(Nc1nc(-c2ccccn2)cs1)c1n[nH]c2c1CCCCC2,62*,·,·,·,·
O=C(Nc1nc(-c2ccccn2)cs1)c1cc2ccccc2o1,20,0,-10,8,-33
C/[N+]([O-])=C\c1ccc2ccc3cccnc3c2n1,154*,·,·,·,·
COCCn1c(=S)[nH]c2sc3c(c2c1=O)CCC(C)C3 (stereo unspecified),-4,i,12*,-5,-20
O=S(=O)(Cc1ccco1)C1CCN(S(=O)(=O)CCCOc2ccccc2)CC1,87*,·,·,·,·
CCOC(=O)N1CCC(NC(=O)C2CSc3ncc(C)c(=O)n3C2)CC1 (stereo unspecified),-10,·,·,·,·
O=C(O)c1cc(-n2cccc2)ccn1,95*,·,·,·,·
Cc1ccc(-c2cc(C(=O)Nc3ccc(S(=O)(=O)Nc4onc(C)c4C)cc3)[nH]n2)c(O)c1,6,-1,14*,2,-15
Cc1noc(-c2ccc3nccnc3c2)n1,41*,·,·,·,·
SMILES,PriA SSB inh,Vc quorum ag,FadD28 FP inh,PrPC surface inh,PrP UTR inh
Cc1ccc2cc(C(c3nnnn3Cc3ccccc3)N3CCc4ccccc43)c(=O)[nH]c2c1C (stereo unspecified),12,i,-3,26*,-12
CCOC(=O)c1sc(Nc2nc3cc4c(cc3s2)OCO4)cc1C,-21,-4,-3,1,-34
Nc1ccc(O)c2c1C(=O)c1ccccc1C2=O,35,0,4,-49,-12
COc1cc(C=NNc2ccc(S(=O)(=O)Nc3ccccc3C(=O)O)cc2[N+](=O)[O-])ccc1O,49*,2,50*,-16,-10
CN(C)C(CNc1ccc(C(F)(F)F)cc1[N+](=O)[O-])c1ccccc1 (stereo unspecified),49*,-1,-2,-5,-30
CS(=O)(=O)Nc1cccc(NC(=O)c2cc(=O)[nH]cn2)c1,5,·,·,·,·
COc1ccc(F)cc1S(=O)(=O)N1CCC(OC)CC1,-6,·,·,·,·
CC(C)CNC(=O)C(=O)NCCCN1CCOC(c2ccccc2)C1 (stereo unspecified),-2,·,·,·,·
CC(=O)c1ccc(C(=O)Nc2nc3c(Cl)cc(Cl)cc3s2)cc1,2,·,·,·,·
Cc1cc(NC(=O)C(c2ccccc2)c2ccccc2)n(C)n1,9,·,·,·,·
O=C(CN1C(=O)CCOc2ccccc21)Nc1nc(-c2ccccn2)cs1,93*,·,·,·,·
C/C(=N/O)c1ccc2c3ccccc3n(C)c2c1,-13,·,·,·,·
CN(C)c1ccc(C=NNC(=O)C2CC2c2ccccc2)cc1 (stereo unspecified),44*,·,·,·,·
CC(/C=C1\SC(=S)N(NS(=O)(=O)c2ccc(C)cc2)C1=O)=C\c1ccccc1,-5,0,11*,-3,-10
COc1ccc(NC(=O)COC(=O)CC23CC4CC(CC(C4)C2)C3)c([N+](=O)[O-])c1,66*,0,-4,-7,-7
Cc1nc(C)c(-c2csc(Nc3ccc(N)cc3)n2)s1,36,0,-5,-12,-44
Cn1nc(C2CC2)cc1N1CCN(C(=O)CSCc2ccccc2)CC1,-8,·,·,·,·
O=C(O)C1Nc2c(O)cc(Cl)c([N+](=O)[O-])c2C2C=CCC12 (stereo unspecified),98,i,59*,-2,-25
C[C@@H](Cc1ccoc1)NC(=O)c1ccc(-c2ccccc2)cc1,-2,·,·,·,·
Cc1ccc(N(CC(N)=O)C2SC(=O)N(C)C2=O)cc1 (stereo unspecified),6,i,-1,0,-23
O=C(COC(=O)/C=C/c1ccco1)NCc1ccccc1,-24,1,-5,5,-28
Clc1ccccc1-c1nc(-c2ccccc2)n[nH]1,-2,i,-3,1,-72
O=C(CN1CCCc2ccccc21)N/N=C\C=C/c1ccccc1,39*,·,·,·,·
CCOC(=O)c1cnc(-n2[nH]c(C)cc2=O)[nH]c1=O,93*,0,0,4,-11
COc1cc(/C=C2\SC(=Nc3ccc(Cl)c(C(=O)O)c3)NC2=O)c(Br)c(Br)c1O,1,i,15*,-8,-1
SMILES,PriA SSB inh,Vc quorum ag,FadD28 FP inh,PrPC surface inh,PrP UTR inh
CC1=CC(=NNc2ccccc2[N+](=O)[O-])CC(C)(C)C1,117*,·,·,·,·
CC1Oc2ccccc2OC1C(=O)Nc1ccccc1C(=O)O (stereo unspecified),-9,·,·,·,·
CN1C=CC=C/C1=C(/C#N)c1nc(-c2ccc(Cl)cc2)cs1,134*,·,·,·,·
O=C(NCCC(c1ccccc1)c1ccccc1)C(=O)Nc1ccncc1,47*,·,·,·,·
O=[N+]([O-])c1cc(C(F)(F)F)cc([N+](=O)[O-])c1Sc1cccc2cccnc12,56*,·,·,·,·
CCOC(=O)c1c(NC(=O)c2ccc(S(=O)(=O)N3CC(C)OC(C)C3)cc2)sc2c1CCC2 (stereo unspecified),-8,·,·,·,·
O=C(Nc1ccc(Br)cn1)c1ccc(Cl)s1,-12,0,-4,14,-147
Cn1c(C(F)(F)F)nn(Cc2ccccn2)c1=O,3,·,·,·,·
CC1CC(C)CN(c2oc(Cc3ccccc3)nc2C#N)C1 (stereo unspecified),55*,0,-2,-1,-19
CCOc1cc(N2CCN(S(=O)(=O)c3cc(C(C)(C)C)ccc3OC)CC2)nc(C)n1,-5,·,·,·,·
CC(=O)Nc1cccc(C(=O)Nc2nc(-c3ccccn3)cs2)c1,67*,·,·,·,·

# Screens as filed in PubChem BioAssay.
